# Assay outcomes as filed in PubChem.
# Most compounds without a hit are left out; they make up all but 2.8% or so of the library.
# hERG WT inh – KCNH2 (human, wildtype) channel inhibition; actives 0.37% (n = 340,000); Q12809; U2OS, BacMam KCNH2, thallium flux FluxOr; stronger effect = lower value; AID 720551; activity change, % at 1.84 µM;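 active = maximum activity change below -70%; inconclusive = maximum activity change between -70% and -50%; inactive = maximum activity change above -50%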; note: % is set by controls: 0 for no effect and ±100 for the full control effect
#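 U2OS cells transduced with wild-type KCNH2 virus are loaded with FluxOr dye for 45 min, and thallium flux is measured in kinetic reads before and after stimulation buffer. Rate constants are normalized to DMSO controls.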
# GLP1R ag – activates the human GLP-1 receptor; P43220; Potency, µM (titrated, usually from 45.6 µM), for the others: at the highest dose activation, usual class: activators; HEK293 GLP-1R CRE-luciferase, luminescence, 4-6 h; cells express a hypersensitive GLP-1R form; actives 0.007% (n = 380,000); note: potency is the fitted concentration of half-maximal effect; % of control where 0% means no effect
# GLP-1R inv ag – acts as inverse agonist at human GLP-1 receptor. HEK293 GLP-1R CRE-luciferase, luminescence, 24 h; GLP-1R form is constitutively active. Potency, µM (highest dose often 38.3 µM), without a hit: top-dose activity change, negative = inhibition, actives largely listed as inhibitors. actives 1.6% (n = 410,000). AID 624417; note: potency is the fitted concentration of half-maximal effect; % is set by controls: 0 for no effect and ±100 for the full control effect; nearly all actives have a fitted effect of over 55% in size
#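 Luminescence readout: a drop in cAMP-driven luciferase signal flags inverse agonism at a constitutively active GLP-1R stably expressed in HEK293. Compound exposure lasted 24 hr at 37 deg C, 5% CO2.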
# HEK293 tox – cytotoxicity in counter-screen for GLP-1R inverse agonists. HEK293 cAMP-luciferase reporter cells, luminescence, 24 h. Potency, µM (top dose mostly 38.3 µM), inactives show at the highest dose activity change, negative = inhibition, actives largely listed as inhibitors. actives 0.13% (n = 410,000). AID 624418;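 note: loss of luciferase light is scored as toxicity; potency is the fitted concentration of half-maximal effect; % is set by controls: 0 for no effect and ±100 for the full control effect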
#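 Luminescence readout: signal drop marks cytotoxicity. Plated cells grew 12 h at 37 °C, 5% CO2, received 23 nL compound for 24 h, then got luciferase reagent, read after 12 min at RT.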
# KCNH2 3.1 block – blocks the human KCNH2 3.1 channel isoform; U2OS KCNH2 3.1, thallium flux FluxOr; stronger effect = lower value; activity change, % (tested at about 1.8 µM); actives 0.95% (n = 340,000);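 active = maximum activity change below -70%; inconclusive = maximum activity change from -70% to -50%; inactive = maximum activity change above -50%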;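 note: thallium influx rate constant from kinetic fluorescence after stimulation buffer; % is set by controls: 0 for no effect and ±100 for the full control effect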
#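 Kinetic fluorescence (2 min after stimulation buffer) measures Tl+ influx through KCNH2 3.1 expressed by viral transduction in U2OS cells; the rate constant is normalized against DMSO controls serving as positive and negative references.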
# GLS inh – inhibitors of human glutaminase (GLS). GLS enzymatic activity, qHTS titration. Potency, µM (highest dose often 45.5 µM), for inactives: at the highest dose activity change, negative = inhibition, hits mostly inhibitors. actives 0.21% (n = 410,000); note: potency is the fitted concentration of half-maximal effect; % is set by controls: 0 for no effect and ±100 for the full control effect
#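 Human kidney-isoform GLS in 45 mM KH2PO4 pH 8.2, 0.02% Tween-20, with compound, started with 1mM L-Glutamine (added stock). Glutamate oxidase/HRP/Amplex red coupled fluorescence read at start and after 30 min at RT.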
# * marks the source's active call; other numbers are inactive results; i = inactive; ? = inconclusive; / = not tested or not shown; [ ] = another dose, or the depositor's remark. Unless noted, calls come from the whole dose curve; as a rule, active = well fitted curve in the direction sought with a large enough effect; inconclusive = small, poorly fitted or top-dose-only effect, or another doubt; inactive = no such curve, though single readings can be large; an effect the other way counts as inactive or inconclusive.
SMILES,hERG WT inh,GLP1R ag,GLP-1R inv ag,HEK293 tox,KCNH2 3.1 block,GLS inh
CN(C)c1ccc(N=Nc2ccc(C(=O)O)cc2)cc1,-8,-6%,2.5µM*,?,18,0%
C=CCn1c(-c2csc(-c3ccc(Cl)cc3)n2)n[nH]c1=S,-187*,-25%,?,3.5µM*,-195*,-8%
COc1ccc(N2CCN(CCNC(=O)Nc3ccc(C)c(Cl)c3)CC2)cc1,/,0%,2.8µM*,1%,-90*,6%
Cc1c(Cl)cccc1NC(=S)N(Cc1cccnc1)Cc1ccccc1Cl,1,10%,11µM*,-25%,0,-13%
CCN(CC)S(=O)(=O)c1cccc(C(=O)Nc2cc(C)cc(C)c2)c1,7,4%,2µM*,10%,-1,-25%
COc1nnc(-c2ccc(C)cc2)c2ccccc12,-4,17%,?,-4%,-90*,-13%
Cc1cc(C)nc(/N=C(\N)Nc2ccc(OCc3ccccc3)cc2)n1,18,6%,?,-27%,-80*,0%
CN(C)Cc1ccccc1C(O)(c1ccccc1)c1ccccc1,26,2%,?,-6%,-9,-31%
O=C1C2C3C=CC(C3)C2C(=O)N1CCN1CCN(S(=O)(=O)/C=C/c2ccccc2)CC1 (centres undefined),/,9%,-20%,-5%,5,8%
O=C(Nc1cccc([N+](=O)[O-])c1)N1CCN(c2ccccc2)CC1,-5,18%,?,13%,0,21%
COC(=O)c1sc(S(=O)(=O)N2CCCCC2)c(C(=O)OC)c1C,-1,1%,0%,-4%,-187*,-15%
COc1ccc(CNC(=O)c2cc3c(=O)n(C)c4ccccc4c3n2C)c(OC)c1,/,0%,8%,-1%,/,-5%
CCN1CCN(C(c2ccc(OC)cc2)C(O)C(=O)c2c[nH]c3ccccc23)CC1 (centres undefined),-104*,1%,?,2%,-99*,1%
c1ccc(-c2ccc(-c3nc(-c4ccccn4)no3)cc2)cc1,14,-12%,-11%,1%,-6,-1%
CCC(C)NC(=O)c1ccc2nc(Cc3ccc(OC)cc3)oc2c1 (centres undefined),-7,56%,59%,-7%,8,0%
COc1ccc(C(=O)Nc2ccc(C(=O)Nc3nccs3)cc2)cc1[N+](=O)[O-],-93*,-6%,1%,6%,?,-6%
CCc1ccc(N(CC)C(=O)Cn2c(=O)oc3ccccc32)cc1,/,/,-3%,11%,/,-1%
CCCNC(=O)C1=CC(c2ccc3c(c2)OCO3)=NS(=O)(=O)N1C,/,/,3%,2%,/,2%
Cc1c(-c2ccccc2)sc2nc[nH]c(=S)c12,-116*,0%,15%[7.66 µM],9%[7.66 µM],-82*,-1%
O=C(O)c1ccc2c(c1)C1C=CCC1C(c1ccncc1)N2 (centres undefined),-23,2%,-4%,0%,-24,2%
Cc1ccc(S(=O)(=O)N2CCCCC2)cc1NS(=O)(=O)c1ccc(Cl)c(C(=O)O)c1,-16,-6%,11%,2%,3,19%
CC(=O)Oc1c(-c2ccc(Br)o2)oc2ccccc2c1=O,-1,0%,5.6µM*,i,7,8%
CCc1ccccc1NC(=O)[C@H](Cc1ccccc1)N1Cc2ccccc2C1=O,/,1%,?,0%,/,1%
COc1ccccc1CNC(=O)CC12CC3CC(CC(Br)(C3)C1)C2,13,0%,-19%,-7%,-1,10%
Cc1c(NC(=O)c2ccc(-c3ccccc3)cc2)cccc1C(=O)O,-2,-4%,3.2µM*,0%,21,-3%
